Assay results from PubChem BioAssay AID2732 (Emory University Molecular Libraries Screening Center, 2010).
Out of some 220,000 compounds screened, about 8,200 (3.7%) were called active.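 The calls were made as follows: active = compounds that reduced the stress-induced luciferase reporter signal by more than about 70% of percent inhibition (limit read from the data); inactive = the rest.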 The full list was thinned out, with actives kept by preference.

test: inhibitors of CHOP promoter induction, primary screen, cell-based, unfolded protein response, luciferase reporter (AID 2732); conditions: CHO-K1 CHOP-promoter luciferase, tunicamycin-induced, 15-18 h; at 10 µM; hits give high values;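 also: 0% = tunicamycin plus vehicle and 100% = wells without tunicamycin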

Row | Structure (SMILES) | inhibition
1 | O=C(N/N=C/C=C/c1ccccc1)C1CC1(c1ccccc1)c1ccccc1 (centres undefined) | 82.4% (active)
2 | Cc1nn(Cc2ccc(Cl)cc2)c(Cl)c1/C=N/NC(=O)CNc1ccccc1F | 96.1% (active)
3 | Clc1ccc(CSc2nnc3c(n2)[nH]c2ccccc23)cc1 | 10.8% (inactive)
4 | Cc1ccc(-n2ncc3c(=O)n(-c4ccc(C)c(C)c4)c(-c4ccco4)nc32)cc1 | 37.9% (inactive)
5 | CNC(=O)c1csc(Cc2c(Cl)sc3ccc(Cl)cc23)n1 | 30.4% (inactive)
6 | CCNC(=S)N1CCN(CCN=CC2=C(O)CC(C)(C)CC2=O)CC1 | 13% (inactive)
7 | Cc1noc(C)c1S(=O)(=O)Nc1cc(C(F)(F)F)ccc1N1CCOCC1 | 13.3% (inactive)
8 | CCCCCC(=O)NC(=S)NNC(=O)c1ccc([N+](=O)[O-])cc1 | 26.4% (inactive)
9 | CC(Sc1nc2ccccc2c(=O)n1Cc1ccco1)C(=O)c1ccccc1 (centres undefined) | 16.2% (inactive)
10 | CCCOc1ccc(C(=O)NCCc2ccccc2)cc1 | 21.8% (inactive)
11 | CC(=O)OCCOCn1cnn2c(=O)c(Br)c(C)nc12 | 7.79% (inactive)
12 | COc1ccc(CCNC(=O)C2CC3Cn4c(nc5cc(C)c(C)cc54)C3N2C)cc1 (centres undefined) | -11.2% (inactive)
13 | COc1ccc2nc(Nc3nc4ccc(NC(C)=O)cc4s3)sc2c1 | -58.2% (inactive)
14 | O=C(Nc1ccc(Cl)cc1)Nc1nnc(/C=C/c2ccccc2)s1 | 46.8% (inactive)
15 | Cc1ccc(-n2c(SCC(=O)Nc3ccc4c(c3)OCO4)nnc2-c2ccccn2)cc1 | 23% (inactive)
16 | COc1ccc2c(c1)c1ncn(Cc3ccccn3)c(=O)c1n2C | 18.8% (inactive)
17 | CC(C)(C)c1nc2ccccc2c(=O)n1N1C(=O)c2ccccc2C1=O | 71.3% (active)
18 | Cc1ccc(-c2cn3cc(C)ccc3n2)cc1 | 95.9% (active)
19 | Cc1cccc(NC(=O)c2cccc(C(F)(F)F)c2)c1 | 2.04% (inactive)
20 | CCN(CC)CCC(c1ccc2c(c1)OCO2)c1c(OC)cc(OC)c2c(-c3ccccc3)cc(=O)oc12 (centres undefined) | -37.9% (inactive)

Row | Structure (SMILES) | inhibition
21 | CCC(C(=O)OCC(=O)Nc1ccccc1-c1ccccc1)c1ccccc1 (centres undefined) | 6.12% (inactive)
22 | CS(=O)(=O)c1ccc(Cl)c(NC(=O)Nc2ccccc2)c1 | 2.73% (inactive)
23 | Cc1ccccc1Nc1c(-c2ccccc2)nc2ncccn12 | 1.44% (inactive)
24 | CCOC(=O)c1c(NC(=O)c2ccc(Br)o2)sc2c1CCCC2 | 22.6% (inactive)
25 | O=C(CN1CCCCCC1)Nc1ccc(Br)cc1Br | 84.9% (active)
26 | CSc1nc(-c2ccco2)nn1C(=O)CCc1ccccc1 | 37.2% (inactive)
27 | CC1(C)C2CCC1(C)C(OC(=O)c1ccc(O)cc1)C2 (centres undefined) | 77.6% (active)
28 | O=C(CSCC(=O)Nc1cccc([N+](=O)[O-])c1)Nc1ccccc1 | -4.34% (inactive)
29 | Cn1c(=N)n(CC(O)c2cccs2)c2ccccc21 (centres undefined) | 14.4% (inactive)
30 | CCCc1nc(NCc2ccc3c(c2)OCO3)c2nnn(Cc3ccccc3Cl)c2n1 | 70.4% (active)
31 | CC(/C=C/c1ccco1)=N/NC(=O)C1COc2ccccc2O1 (centres undefined) | 0.12% (inactive)
32 | O=c1c(-c2ccc(Cl)cc2)[n+]([O-])c2ccccc2n1OCc1nc2ccccc2[nH]1 | 11.1% (inactive)
33 | C/C(CC(=O)NC(C)c1ccccc1)=N\NC(N)=S (centres undefined) | 0.93% (inactive)
34 | Cc1ccc(-n2nc(C)c(/C=N/NC(=O)c3cccs3)c2Cl)cc1 | 99.7% (active)
35 | COc1cccc(Nc2nnc(SCC(=O)N3CC(=O)Nc4ccccc43)s2)c1 | -4.27% (inactive)
36 | CC1(C)CC(N2CCN(C(c3ccccc3)c3ccccc3)CC2)=CC(=[N+]2CCCCC2)C1 | 65.3% (inactive)
37 | O=C1CCC(=O)N1c1ccc(NCCc2ccccc2F)c([N+](=O)[O-])c1 | 20% (inactive)
38 | COC(=O)C1=CN(C)C=C(C(=O)OC)C1c1ccc(Cl)cc1Cl | 78.2% (active)
39 | Cc1cccc(N2CCN(C(=O)c3ccccc3NC(=O)C3CCCCC3C(=O)O)CC2)c1 (centres undefined) | 13.9% (inactive)
40 | COc1ccc(Nc2nc(Cl)nc(NCc3ccco3)n2)cc1 | 85% (active)

Row | Structure (SMILES) | inhibition
41 | Cc1cc(C)nc(Nc2n[nH]c(-c3ccccc3N)n2)n1 | -32.3% (inactive)
42 | CC(C)Cn1c(N)c(C(=O)NCc2cccs2)c2nc3ccccc3nc21 | 89% (active)
43 | CN(c1ccccn1)c1ncnc2[nH]ncc12 | 16.3% (inactive)
44 | Cn1c(SCC(=O)N/N=C/c2ccc(O)c(O)c2)nc2ccccc21 | -4.19% (inactive)
45 | CCn1c(CNC(=O)c2ccco2)nnc1SCC(=O)Nc1cccc(F)c1 | -0.15% (inactive)
46 | O=C(O)CCn1c(O)c(C=C2N=c3ccccc3=N2)sc1=S | 80.2% (active)
47 | CSc1sc(C(=O)NNC(=O)c2ccc(Cl)cc2)c2c1C=CCC2 | 0.19% (inactive)
48 | COC(=O)c1scc(C)c1NC(=O)CSc1ccc(Cl)cc1 | 16.3% (inactive)
49 | O=P(O)(CN1CCCCCC1)C1Cc2ccccc2C1 | 4.35% (inactive)
50 | CNC(=O)c1ccsc1NC(=O)c1ccc(S(=O)(=O)N2CCc3ccccc32)cc1 | 37.3% (inactive)
51 | CN(C)C(=S)Nc1ccc(Br)cc1Cl | -7.26% (inactive)
52 | O=c1cc(CCl)nc2scc(-c3ccccc3)n12 | -35.4% (inactive)
53 | NC(=O)c1ccc(-c2csnn2)cc1 | 9.46% (inactive)
54 | Cc1nc(Nc2ccc3c(c2)OCCO3)c2nnn(Cc3ccccc3Cl)c2n1 | 69.6% (inactive)
55 | COc1ccccc1NC(=O)CCCc1c[nH]c2ccccc12 | 0.61% (inactive)
56 | CC(C)NC(=O)NNc1c(Cl)cncc1Cl | 5.99% (inactive)
57 | CSc1nnc(SCc2nc3sc(C(=O)O)c(C)c3c(=O)[nH]2)s1 | 3.13% (inactive)
58 | CCc1nc(NCCO)c(C#N)c2c1CCCC2 | 17.2% (inactive)
59 | CCOc1ccc(Cn2c(SCCCCC#N)nc3c2c(=O)n(C)c(=O)n3C)cc1OCC | 17.3% (inactive)
